Test results as given in PubChem BioAssay (NCI).
Compounds without any hit were thinned out: in the full panel of roughly 79,000, 15% have a hit. Rule as the data show it: active = growth inhibition above about 70%; inactive = the rest.

Experiments:
[1] = NCI Yeast Anticancer Drug Screen. Data for the rad50 strain (AID 155);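 also: 0% = growth of vehicle-only cultures of the same strain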; settings: S. cerevisiae rad50 strain growth inhibition; at 50.0 µM; stronger effect = higher value
Procedure, shortened: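 Growth of the mutant yeast was measured after compound exposure and referenced to vehicle-treated cultures.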

[2] = NCI Yeast Anticancer Drug Screen. Data for the mec2-1 strain (AID 157); settings: S. cerevisiae mec2-1 strain, at 50.0 µM, stronger effect = higher value
Procedure, shortened: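 Compounds were applied to mec2-1 yeast cells. Their growth was then compared with that of vehicle-treated cultures to give growth inhibition.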

[3] = NCI Yeast Anticancer Drug Screen. Data for the sgs1 mgt1 strain (AID 161);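 also: 0% = growth of cultures given vehicle only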; settings: S. cerevisiae sgs1 mgt1 strain, at 50.0 µM, stronger effect = higher value
Procedure, shortened: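 Growth of a repair-deficient yeast mutant was monitored after compound treatment and expressed as inhibition relative to vehicle-treated cultures.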

[4] = NCI Yeast Anticancer Drug Screen. Data for the cln2 rad14 strain (AID 165);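 also: 0% = growth equal to vehicle treated cultures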; settings: S. cerevisiae cln2 rad14 strain, at 50.0 µM, stronger effect = higher value
Procedure, shortened: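 Strain: cln2 rad14 yeast, altered in cell cycle control and DNA damage repair. Read-out: growth inhibition vs vehicle.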

[5] = NCI Yeast Anticancer Drug Screen. Data for the bub3 strain (AID 167); settings: S. cerevisiae bub3 mutant strain, at 50.0 µM, stronger effect = higher value
Procedure, shortened: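 Whole-cell yeast assay. The mutant strain was incubated with compounds, and growth inhibition was determined by comparison with vehicle-treated cells.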

[6] = NCI Yeast Anticancer Drug Screen. Data for the mlh1 rad18 strain (AID 175); settings: S. cerevisiae mlh1 rad18 strain growth inhibition; at 50.0 µM; stronger effect = higher value
Procedure, shortened: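 A repair-deficient yeast strain is exposed to test compound, and growth is scored relative to vehicle-treated controls.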

Measured: growth inhibition

COc1ccc2cc1Oc1ccc(cc1)C[C@@H]1c3cc(c(OC)cc3CCN1C)Oc1c(OC)c(OC)cc3c1[C@H](C2)N(C)CC3
inactive: [1] 22.1% | [2] -19.9% | [3] 6.25% | [4] 5.1% | [5] 9.4% | [6] -49.9%

OCc1ccccn1
inactive: [1] -10.7% | [2] 3.45% | [3] -4.65% | [4] -0.25% | [5] -3.95% | [6] 16.7%

N=C1N=C(N)CS1
inactive: [1] 2.6% | [2] -10% | [3] 3.8% | [4] 12.4% | [5] 25.9% | [6] 3.85%

CC(C)CCCC(C)[C@H]1CC[C@H]2[C@@H]3CC[C@H]4C[C@@H](CCC=C(c5cc(Cl)c(O)c(C(=O)O)c5)c5cc(Cl)c(O)c(C(=O)O)c5)CC[C@]4(C)[C@H]3CC[C@]12C (stereo partly drawn) (tested in a mixture with another compound)
inactive: [1] 0.95% | [2] 22.4% | [3] 3.45% | [4] -8.4% | [6] 51.2%

Cn1c2c(c3ccccc3c1=O)C(=O)c1ccccc1-2
inactive: [1] 43% | [2] -14.2% | [3] 9.3% | [4] 26.1% | [6] -23.7%

C=C1CCN(c2ccccc2)C1=O
inactive: [1] 5.3% | [2] -2.6% | [3] -5.15% | [5] -5.05% | [6] -4.55%

Cc1cc(S(=O)(=O)O)c(NC(=O)c2oc3cc(O)ccc3c(=O)c2C)cc1Cl
inactive: [1] -9.4% | [2] -22.9% | [3] 3.9% | [4] 9.5% | [6] 3.95%

COc1cc2c(cc1C1COc3cc4occc4cc3C1=O)OCO2 (stereo not drawn)
inactive: [1] 5.15% | [2] -33.8% | [3] 4.05% | [4] 6.8% | [6] -25.6%

OCC(CO)(CO)COCC(CO)(CO)COCC(CO)(CO)CO
inactive: [1] -43% | [2] -42.5% | [3] -20.9% | [5] -9.15% | [6] -25.1%

Cc1nnc(SCC2=C(C(=O)O)N3C(=O)C(NC(=O)Cn4cnnn4)C3SC2)s1 (stereo not drawn)
inactive: [1] 41.8% | [2] 3.45% | [3] 15.6% | [5] -1.9% | [6] 13.3%

CCC(=O)C(CC)c1cccc(OC)c1 (stereo not drawn)
inactive: [1] 16.6% | [2] -3.8% | [3] 12.2% | [4] 25.3% | [6] 21.4%
